PubChem BioAssay AID1002 (National Center for Advancing Translational Sciences (NCATS), 2008)
Calls of active or inactive are those of the source.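 The calls were made as follows: active = compound given an inhibitor call from its dose-response curve against AmpC beta-lactamase with detergent added; inactive = the rest.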

target: Beta-lactamase (Escherichia coli (strain K12)) (UniProt P00811); test: Confirmation Concentration-Response Assay for Inhibitors of AmpC Beta-Lactamase (assay with detergent); conditions: purified AmpC, nitrocefin absorbance 480 nm, 0.01% Triton
Experimental: NIH Molecular Libraries Screening Centers Network [MLSCN] NIH Chemical Genomics Center [NCGC] MLSCN Grant: MH079825-01 Assay Provider: Shoichet, Brian K. This aggregation profiling approach exploits the sensitivity of aggregate formation to detergent. Inhibition of b-lactamase is measured in the presence and absence of 0.01% Triton X-100 (Feng 2007). This particular assay is a confirmation of previous qHTS (Inglese, 2006), Pubchem AID 584, assay with presence of 0.01% Triton X-100. For a related assay without detergent, see AID 585. Compounds that inhibit only in the absence of detergent are considered likely promiscuous aggregators. In this confirmation assay, AmpC activity was measured by following the absorbance at 480 nm. Nitrocefin is a chromogenic substrate: while nitrocefin is yellow (lmax 390 nm), the product of its hydrolysis is red (lmax 486 nm, 17,000 M-1). AmpC beta-lactamase was provided by Prof Brian Shoichet's lab, UCSF.
Buffer: 1. 20 mM phosphate buffer, pH 7.0, 0.01 % Triton X-100 2. Reagents/Controls. 3. Buffer in row 32 as negative control (no enzyme). 4. 3 nM AmpC final concentration in rows 1-31. Assay Steps: Six uL of reagents were dispensed to 1536-well Greiner black clear bottom plates. Compounds (23 nL) were transferred via Kalypsys PinTool. The plates were incubated for 15 min at room temperature, and then 2 uL of 800 uM solution of nitrocefin was added to start the reaction. The plates were immediately transferred to and read every 20 seconds for 3 minutes on ViewLux (Perkin-Elmer) High-throughput CCD imager using 480 nm absorbance protocol.

Beta-lactamase (Escherichia coli (strain K12)), sequence (P00811 whole entry, looked up): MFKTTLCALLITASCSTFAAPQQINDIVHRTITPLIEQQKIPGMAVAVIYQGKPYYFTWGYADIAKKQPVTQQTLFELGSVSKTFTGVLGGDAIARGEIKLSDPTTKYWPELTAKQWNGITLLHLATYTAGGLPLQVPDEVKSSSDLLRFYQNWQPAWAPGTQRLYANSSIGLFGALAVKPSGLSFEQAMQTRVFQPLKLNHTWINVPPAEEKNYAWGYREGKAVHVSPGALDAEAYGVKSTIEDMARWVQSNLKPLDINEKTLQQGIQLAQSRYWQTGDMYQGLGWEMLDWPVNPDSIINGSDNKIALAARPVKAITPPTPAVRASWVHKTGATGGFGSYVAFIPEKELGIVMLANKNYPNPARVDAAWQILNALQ

Potency, active:
CC(C)(C)OC(=O)N[C@@H](Cc1ccccc1)c1nnc(S(=O)(=O)Cc2cccc(F)c2)o1 15 µM, Cc1ccccc1CS(=O)(=O)c1nnc([C@H](CC(C)C)NC(=O)OC(C)(C)C)o1 11 µM, CC(C)(C)OC(=O)N[C@@H](Cc1ccccc1)c1nnc(S(=O)(=O)Cc2ccccc2)o1 16 µM, CC(C)[C@H](NC(=O)OC(C)(C)C)c1nnc(S(=O)(=O)Cc2c(F)cccc2Cl)o1 1.8 µM, CCC(C)[C@@H](NC(=O)OC(C)(C)C)c1nnc(S(=O)(=O)Cc2cccc(C)c2)o1 (some centres undefined) 10 µM, CC[C@@H](C)[C@H](NC(=O)OC(C)(C)C)c1nnc(S(=O)(=O)Cc2cc(C)ccc2C)o1 10 µM, CC(C)(C)OC(=O)NCCc1nnc(S(=O)(=O)Cc2ccc(Cl)cc2Cl)o1 0.066 µM, CC(C)C[C@H](N)c1nnc(S(=O)(=O)Cc2cccc(F)c2)o1 8.6 µM, COC(=O)CS(=O)(=O)c1nnc([C@H](Cc2ccccc2)NC(=O)OC(C)(C)C)o1 9.4 µM
